Data on four sequences can be found in the supplement of paper PMC6555819.

Holding throughout (assay): PBM binding z-score (relative to random genomic background probes); higher = stronger binding; sequences stand for … in GC…GCGATTGACAGCGTAGAATGAAGG
The subject of experiment [1] is FXR:RXRa (NR concentration 270 nM, RXRa partner concentration 90 nM). In outline:
(§1)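 Custom Agilent 4×180K protein-binding microarrays carried double-stranded probes, each with a 34-nt variable region. These regions held direct-repeat seeds, single-nucleotide variants, half-site ablations and random human genomic background sequences. Ligand-free nuclear receptor dimers were incubated on the arrays for 1 h, antibodies against each partner (one per run) detected binding, and scanned fluorescence was regression-normalized. Binding z-scores take the random background probes as reference.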

In experiment [2] the test system is LXRa:RXRa (NR concentration 270 nM, RXRa partner concentration 90 nM). A digest of the protocol: as §1
Experiment [3] deals with LXRa homodimer (NR concentration 270 nM). A digest of the protocol:
as §1

Experiment [4] deals with LXRb:RXRa (NR concentration 270 nM, RXRa partner concentration 90 nM). In outline: as §1
Experiment [5] relates to LXRb homodimer (NR concentration 270 nM). In outline:
as §1

The test system of experiment [6] is PPARa:RXRa (NR concentration 270 nM, RXRa partner concentration 90 nM). A digest of the protocol:
as §1

Experiment [7] relates to PPARg:RXRa (NR concentration 180 nM, RXRa partner concentration 90 nM). A digest of the protocol:
as §1

In experiment [8] the test system is PPARg:RXRa 270nM:90nM, anti-RXR (NR concentration 270 nM, RXRa partner concentration 90 nM). A digest of the protocol: as §1
Experiment [9] relates to PPARg:RXRa 30nM:10nM, anti-RXR (NR concentration 30 nM, RXRa partner concentration 10 nM). In outline:
as §1

Experiment [10] concerns PPARg:RXRa 90nM:30nM, anti-RXR (NR concentration 90 nM, RXRa partner concentration 30 nM). A digest of the protocol: as §1
Experiment [11] has as its system PPARg:RXRa DBDmut IVT, anti-RXR (DBD mutation: RXRa K156A/R161A, NR concentration 270 nM, RXRa partner concentration 90 nM). In outline: as §1
For experiment [12], the system named is PPARg:RXRa IVT, anti-PPARg (NR concentration 270 nM, RXRa partner concentration 90 nM). In outline:
as §1

Experiment [13] concerns PPARg DBDmut:RXRa IVT, anti-PPARg (DBD mutation: PPARg1 K132A/R137A, NR concentration 270 nM, RXRa partner concentration 90 nM). In outline: as §1
Experiment [14] concerns PPARg DBDmut IVT, anti-PPARg (DBD mutation: PPARg1 K132A/R137A, NR concentration 270 nM). In outline: as §1
The subject of experiment [15] is PPARg homodimer (NR concentration 180 nM). A digest of the protocol:
as §1

The subject of experiment [16] is PXR:RXRa (NR concentration 270 nM, RXRa partner concentration 90 nM). A digest of the protocol:
as §1

Experiment [17] relates to PXR homodimer (NR concentration 270 nM). In outline: as §1
The subject of experiment [18] is RARa:RXR (NR concentration 270 nM, RXRa partner concentration 90 nM). In outline:
as §1

Experiment [19] concerns RARa homodimer (NR concentration 270 nM). A digest of the protocol: as §1
For experiment [20], the system named is RARb:RXRa (NR concentration 270 nM, RXRa partner concentration 90 nM). In outline:
as §1

On to GATACAGGGTCAGGGCCAGAGTACGCGTATTGAT, for which the PBM binding z-score in experiment [1] was 4.33; in experiment [2] it was 2.61; in experiment [3] it was -0.233; in [4], 2.53; in experiment [5], -0.183; in experiment [6], 4.46. Also, the PBM binding z-score in experiment [7] was determined as 3.86; in experiment [8], 3.63; in [9], 0.972; in experiment [10] it was 2.36; in [11], 1.35; in experiment [12], 2.69. Moreover, the PBM binding z-score in [13] is -0.0398; in [14], -0.619; in [15] it was 1.64; in experiment [16] it was 2.28; in experiment [17], 0.125; in experiment [18] it was 3.24. Also, the PBM binding z-score in experiment [19] was 0.471; in [20], 3.82.

As for TGAATGAGGTTAGAAGATCAGGGAACGTTGCAAA, the PBM binding z-score was 0.452 in experiment [1]; 0.337 in experiment [2]; -0.383 in experiment [3]; 0.0743 in [4]; -0.188 in [5]; 1.59 in [6]. In addition, the PBM binding z-score stood at 0.84 in experiment [7]; 1.29 in experiment [8]; 0.759 in experiment [9]; 0.966 in experiment [10]; 0.481 in experiment [11]; 1.07 in [12]. For the same sequence, the PBM binding z-score in experiment [13] was 0.215; in experiment [14], 0.423; in [15], 0.0749; in experiment [16], 0.145; in [17], -0.0637; in experiment [18], 0.485. The PBM binding z-score in experiment [19] stood at 0.14; in [20], 0.954.

For the sequence TGAATGAGGTAAAAGATCAGGGAACGTGGCGTCG, the PBM binding z-score in experiment [1] was 0.359; in [2], -0.0204; in experiment [3], -0.712; in [4] it was -0.13; in [5] it was -0.307; in experiment [6] it was 2.5. In addition, the PBM binding z-score in [7] came to 3.68; in experiment [8], 5.02; in experiment [9], 3.41; in experiment [10], 5.53; in experiment [11], 0.669; in experiment [12] it was 2.02. For the same sequence, the PBM binding z-score is 0.836 in experiment [13]; -0.202 in experiment [14]; 0.305 in [15]; -0.0852 in [16]; -0.139 in [17]; 0.545 in [18]. Further, the PBM binding z-score in experiment [19] was -0.524; in [20], 0.0467.

Consider CGAACTAGGTCATCCAGGACAGTTAATACATTGA, for which the PBM binding z-score amounted to 4.18 in experiment [1]; 2.59 in experiment [2]; 0.501 in experiment [3]; 2.29 in [4]; 0.155 in experiment [5]; 4.77 in [6]. The PBM binding z-score in [7] was 7.57; in experiment [8] it was 6.32; in experiment [9], 3.81; in [10], 5.9; in experiment [11] it was 7.93; in [12], 8.11. In addition, the PBM binding z-score worked out at 4.57 in [13]; 2.72 in experiment [14]; 2.19 in experiment [15]; 2.02 in experiment [16]; 1.63 in [17]; 2.6 in experiment [18]. The PBM binding z-score is 1.19 in experiment [19] and 3.72 in experiment [20].
